Values joined by “and” are separate entries in the source; they are usually repeats but may differ in a detail not shown here. Identical values can stand only once. This is part of a sample that, as a whole, favours compounds with a hit. Of some 83,000 tested, about 20% had one in any assay.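 96-well plates, one dose, 48 hours. Percent growth reported; active if below 10.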 Active and inactive are the calls of the source.

The subject of the assay is MCF7 breast. The assay can be described thus: NCI-60 one-dose screen, 48 h (100 = growth as untreated, 0 = no growth, -100 = all killed). As to conditions: 10 µM unless noted.
For the compound `O=C(Cc1nc2ccc(C(=O)c3ccccc3)cc2[nH]c1=O)C(=O)Nc1ccccc1[N+](=O)[O-]`, the growth was 27.4% [100 µM] (inactive) and 4.17% [100 µM] (active).

`CC(C)/C(Cl)=N/OC(=O)Nc1cccc(C(F)(F)F)c1`: the growth is -79.5% [100 µM] (active) and -84.4% [100 µM] (active).

Take `Cc1ccc(NC2=N/C(=C/c3ccccc3)C(Cl)=N2)cc1`: the growth was 71.3% [100 µM] (inactive) and 75.4% [100 µM] (inactive).

On to `Cc1cc(N(CCC#N)CCC#N)ccc1/C=N/NC(=O)c1cc(Cl)ccc1O`, for which the growth is 43.8% [100 µM] (inactive) and 13.1% [100 µM] (inactive).

As for `O=C(O)COc1cc(-c2ccccc2F)nc2cc3c(cc12)OCO3`, the growth is 86.4% [100 µM] (inactive) and 58% [100 µM] (inactive).

Turning to `COC(=O)c1cc(C#N)[nH]c1-c1ccsc1`, the growth is 9.03% [100 µM] (active) and -89.1% [100 µM] (active).

In the case of `COC(=O)/C=C\C(C#N)(C#N)N=Cc1ccsc1`, the growth was -73.8% [100 µM] (active) and -39.1% [100 µM] (active).

Regarding `O=c1c2ccccc2nc(-c2ccccc2)n1/N=C/c1ccccc1[N+](=O)[O-]`, the growth was 65.7% [100 µM] (inactive) and 73.8% [100 µM] (inactive).

With `C=C(C)C1CC2(C)C(C)CC(OC(=O)/C(C)=C\C)CC2C(OC(=O)/C(C)=C\C)C1O` (stereo not given), the growth was -15.7% [100 µM] (active) and -14.3% [100 µM] (active).

In the case of `CCOC(=O)c1cc(C)nc2c1c(=O)n(-c1ccccc1)c(=O)n2CCCCN1CCN(c2ncccn2)CC1`, the growth is 100% [100 µM] (inactive) and 90.8% [100 µM] (inactive).

These data come from PubChem BioAssay (NCI).
